An excerpt weighted towards active compounds, which were near 2.4% of everything screened.
AmpC inh det = Promiscuous and Specific Inhibitors of AmpC Beta-Lactamase (assay with detergent). 71,000 tested, 0.09% active. P00811. Potency, µM (titrated, usually from 28.7 µM), without a hit: at the top dose activity change, negative = inhibition. purified AmpC, nitrocefin hydrolysis with detergent; active means well fitted curve in the direction sought with a large enough effect; inconclusive means small, poorly fitted or top-dose-only effect; further: on the % scale 0 is the no-effect control and ±100 the full control effect
Target sequence (P00811 whole entry, looked up): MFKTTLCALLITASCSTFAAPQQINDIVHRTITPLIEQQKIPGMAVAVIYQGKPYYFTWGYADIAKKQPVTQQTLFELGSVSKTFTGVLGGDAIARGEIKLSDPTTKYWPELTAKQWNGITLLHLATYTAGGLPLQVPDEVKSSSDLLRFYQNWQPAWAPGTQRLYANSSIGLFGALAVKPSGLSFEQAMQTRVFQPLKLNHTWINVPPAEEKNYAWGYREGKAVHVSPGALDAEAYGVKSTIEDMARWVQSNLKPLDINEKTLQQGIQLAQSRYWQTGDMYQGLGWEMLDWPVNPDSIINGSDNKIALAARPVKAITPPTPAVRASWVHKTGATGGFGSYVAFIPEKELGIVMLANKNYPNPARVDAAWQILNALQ
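E. coli AmpC (5.3 nM) in 20 mM phosphate pH 7.0 with 0.01% Triton X-100, preincubated 15 min RT with compound; nitrocefin (2 uL of 800 uM stock) hydrolysis followed by 480 nm absorbance every 20 s over 4 min.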
Prx2 Sm inh = Schistosoma Mansoni Peroxiredoxins (Prx2) | Schistosoma mansoni peroxiredoxin 2 (Prx2) | S. mansoni Prx2 activity coupled to TGR/GSH (TGR is thioredoxin glutathione reductase), NADPH fluorescence loss, qHTS | Potency, µM | 65,000 tested, 0.07% active | AID 448, 2006
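Prx2 activity was followed as the loss of NADPH fluorescence (ex 365/em 450 nm), read every 30 sec for 8 min after H2O2 start. The enzyme mix (50 nM Prx2, 25 nM TGR, GSH, NADPH; pH 7.4 phosphate buffer) was incubated with compound for 15 min at room temperature first.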
AmpC inh no det = Promiscuous and Specific Inhibitors of AmpC Beta-Lactamase (assay without detergent); Potency, µM (titrated, usually from 28.7 µM), without a hit: at the highest dose activity change, negative = inhibition; 71,000 tested, 1.8% active; P00811; AmpC nitrocefin hydrolysis, absorbance 480 nm, no detergent; further: % of control where 0% means no effect
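AmpC in 20 mM phosphate buffer pH 7.0 was preincubated 15 min at room temperature with compounds. Nitrocefin (800 uM stock) was then added and hydrolysis followed at 480 nm every 20 s for 4 min.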
LT uptake inh = qHTS Assay for Anthrax Lethal Toxin Internalization; Cells, anthrax lethal toxin internalization, FRET ratio (460/530); Potency, µM (titrated, usually from 40 µM), for inactives: at the highest dose activity change, negative = inhibition, hits mostly inhibitors; 70,000 tested, 0.67% active; further: on the % scale 0 is the no-effect control and ±100 the full control effect; nearly all actives have a fitted effect of over 50% in size
Numbers without * were called inactive; ? = inconclusive; . = not tested or not shown; ! = a repeat was not active; [ ] = remark or other dose. Unless noted, the call rests on the fitted dose curve. Potency means the concentration at half of the fitted maximal effect.

SMILES	AmpC inh det	Prx2 Sm inh	AmpC inh no det	LT uptake inh
Cc1ccc(NC(=O)c2cc(C)on2)cc1	2%	>57	-14%	-25%
CC(=O)N1CSCC1C(=O)N1CCN(c2ccc(N3CCOCC3)nn2)CC1 (stereo unspecified)	12%	.	2µM*[single pt active]	4%
COc1ccc(OC)c(NC(=O)c2nnn(Cc3ccccc3C)c2N)c1	2%	>57	14%	-16%
COc1ccc2c(c1)-c1nc(NC(=O)c3ccco3)sc1CC2	-4%	>57	44%	-23%
CCCn1c(OC)nc2c1c(=O)n(C)c(=O)n2C	8%	>57	4µM*[single pt active]	4%
O=C(Cn1ncc2c(=O)oc3ccccc3c21)N1CCc2ccccc2C1	12%	>57	4µM*[single pt active]	-11%
Nc1nc2n(n1)C(c1ccccc1)CC(c1ccc(F)cc1)N2 (stereo unspecified)	14%	>57	4µM*[single pt active]	-1%
C=C(C)[C@H]1Cc2c(ccc3c2O[C@H]2COc4cc(OC)c(OC)cc4[C@@H]2C3=O)O1	-3%	>57	115%	?
CCOC(=O)N1CCN(c2c(NCCc3ccc(OC)c(OC)c3)c(=O)c2=O)CC1	11%	>57	4µM*[single pt active]	5%
C=C(C)COc1ccc(-c2n[nH]c(C)c2Oc2ccccc2OC)c(O)c1	6%	>57	-16%	10µM*
COc1ccc(-c2nc3cnc(N(C)C)nc3n(C[C@H]3CCCO3)c2=O)cc1	-2%	>57	2%	?
Ic1ccccc1CN[C@@H]1C2CCN(CC2)[C@H]1C(c1ccccc1)c1ccccc1	0%	>57	91%	16µM*
COc1ccc2c(c1)CCc1c(C(=O)Nc3cc(C)n(Cc4ccc(Cl)cc4)n3)noc1-2	-3%	>57	7.9µM*	5%
Cc1ccc(NC(=O)CSC(N)=O)cc1Cl	25%	>57	13µM*	15%
Cc1nc(NCc2ccccc2)c2nc(-c3ccccc3)n(CCCN3CCCCC3C)c2n1 (stereo unspecified)	13%	.	96%	?
CO[C@H]1COC(=O)C/C=C\[C@H](C)[C@H](OC)COC(=O)[C@@H](C)COC(=O)C/C=C\[C@@H]1C	.	.	.	-2%[8 µM]
Cc1ccc2[nH]c(=O)c(CN(CCc3ccccc3)C(c3nnnn3Cc3ccco3)C(C)C)cc2c1 (stereo unspecified)	6%	>57	5µM*	?
COC(=O)C1CC1C(NC(=O)[C@H]1CCCCN1)c1ccccc1 (stereo partly specified)	-3%	>57	36%	-4%
O=C1C=CC(=Nc2cccc3c(N=C4C=CC(=O)O4)cccc23)O1	-4%[5.75 µM]	>57	-12%[5.75 µM]	0%[8 µM]
O=C(CCCOc1ccccc1)Nc1nnc(C2CCCO2)s1 (stereo unspecified)	13%	>57	10µM*[single pt active]	0%
CC(C)[C@@]1(NC(=O)[C@@H]2C=C3c4cccc5[nH]cc(c45)C[C@@H]3N(C)C2)O[C@]2(O)[C@H]3CCCN3C(=O)[C@H](Cc3ccccc3)N2C1=O	-1%	>57	75%	-12%
CSc1nnc(Cc2cc(=O)[nH]c(=O)[nH]2)n1-c1cccc(C)c1	7%	>57	-16%	-6%
O=C(NCc1cccnc1)c1ccccc1Br	-1%	>57	3%	-2%
CC(C)=CCC/C(C)=C/CO/N=C1/C[C@@H](O)[C@@H](O)[C@@H]2[C@@H]3C(=O)N(c4cccc(Oc5ccccc5)c4)C(=O)[C@H]3CC[C@H]12	.	.	.	4%[0.32 µM]
O=C(c1ccc(CS(=O)(=O)c2ccc(Br)cc2)o1)N1CCCCCC1	7%	>57	3.2µM*[single pt active]	?
SMILES	AmpC inh det	Prx2 Sm inh	AmpC inh no det	LT uptake inh
N[C@@H]1C=CC=C(C(=O)O)C1	1%	>57	13%	7%
CCOC(=O)c1cc(-c2ccc(F)cc2)n(CC(=O)Nc2nccs2)c1C	10%	>57	3.2µM*[single pt active]	10µM*
Cc1ccc(S(=O)(=O)N2CCCC2C(=O)Nc2ccc(O)cc2)cc1 (stereo unspecified)	12%	>57	-7%	-1%
CN(CC(=O)Nc1ccc(Cl)cc1)S(=O)(=O)c1cccc2cccnc12	9%	>57	-13%	7.9µM*
CCCc1cc(C(=O)Nc2sc(C)c(C)c2C(=O)OCC)no1	21%	>57	4µM*[single pt active]	?
COC(=O)C/C=C\[C@@H](C)[C@@H](/C=N\OC[C@@H](O)COCc1ccco1)NS(=O)(=O)c1ccc(C)cc1	.	.	.	-4%[8 µM]
CC(C)N(Cc1nc(-c2ccccc2)no1)S(=O)(=O)c1ccccc1	3%	>57	4µM*[single pt active]	?
Cc1nn(Cc2ccc(Cl)cc2)c(C)c1NC(=O)c1cc(-c2ccco2)on1	-6%	>57	25%	-18%
O=C(O)CCc1c2ccc(=O)c(O)c-2oc2c(O)c(O)ccc12	-26%[5.75 µM]	>57	2.5µM*	-26%[8 µM]
CCN1C(=O)[C@H]2[C@H]3[C@H](O)[C@H](O)C/C(=N/O[C@@H](C)c4cc(-c5c(C)cc(C)cc5C)no4)[C@@H]3CC[C@@H]2C1=O	.	.	.	-13%[1.6 µM]
N#CCSc1nc2ccccc2c(=O)n1CCC(=O)NCCc1ccccc1	-3%	>57	16µM*[single pt active]	1%
Cc1csc2nc(CSc3nc4ccccc4o3)c(Br)n12	-4%	>57	18%	13µM*
Cc1n[nH]c(C)c1S(=O)(=O)N(CC(=O)Nc1ccc2c(c1)OCCO2)c1ccc(C(C)C)cc1	2%	>57	31%	16µM*
CN=C1N[C@H](c2ccccc2)N(c2ccccc2)S1	-3%	>57	10%	25µM*
COc1ncc2nc(-c3ccc(F)cc3)c(=O)n(C3CC3)c2n1	-3%	>57	-2%	?
OCCN1CCN(CCCN2c3ccccc3Sc3ccc(Cl)cc32)CC1	0%[12.8 µM]	>57	124%[12.8 µM]	25µM*!
O=C(NCc1ccc2c(c1)OCO2)C1CCC(CNc2c(N3CCCCC3)c(=O)c2=O)CC1 (stereo unspecified)	11%	>57	4µM*[single pt active]	?
COCCNC(=O)CS(=O)Cc1nc(-c2ccc(OC)cc2)oc1C (stereo unspecified)	12%	>57	3.2µM*	-6%
O=C(Nc1nccs1)C1CCCN(S(=O)(=O)c2cccnc2)C1 (stereo unspecified)	12%	>57	4µM*[single pt active]	0%
CCOC(=O)c1sc(NC(=O)CSc2nnc(-c3ccco3)n2CC)c(C(=O)OCC)c1C	11%	>57	86%	10µM*
Cc1c(C(=O)c2ccc3ccccc3c2)c2cccc3c2n1[C@H](CN1CCOCC1)CO3	-6%	>26	115%	2µM*
COc1cccc(C2CC(c3c(F)cccc3Cl)n3nc(N)nc3N2)c1 (stereo unspecified)	-2%	>57	35%	-18%
COc1ccc2[nH]cc(CCNc3ncnc4ccc(-c5ccccc5OC)cc34)c2c1	9%	>57	10%	10µM*
Cc1ccc2oc(=O)c3cnn(CC(=O)N4CCCc5ccccc54)c3c2c1	6%	.	36%	14%
COc1ccc(OC)c(C2CC(=O)N3CN(c4cccc(Cl)c4)CSC3=C2C#N)c1 (stereo unspecified)	8%	>57	-23%	-30%

From PubChem BioAssay
